# From the supplement of paper PMC13094657
# ± gives the standard deviation of the averaged measurements.
# Tested on: MDA-MB-231
# Experiment: kynurenine production, fold change vs DMSO IFNg/TNF control; higher = more kynurenine produced (less inhibition)
# Settings: pre-treatment time: 18 h then 24 h IFNg/TNF
# Outline: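 MDA-MB-231 cells were seeded in 96-well plates at 7 × 10^4/well and, 24 h later, pre-treated for 18 h with each natural product in 0.1% DMSO. They were then stimulated for 24 h at 37°C with IFNγ (1 U/ml) and TNF (6.25 ng/ml). Supernatants were treated with trichloroacetic acid and p-dimethylaminobenzaldehyde and read at 492 nm against 0–100 μM standards. Kynurenine production is expressed as fold change over cytokine-stimulated vehicle wells on the same plate and, in the first screening round, averaged across duplicate plates.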
row,Compound,kynurenine production
1,"CC12CCC(CC1)C(C)(C)O2 [1,8-cineole] (compound dose: 10 uM)",0.913 ± 0.074
2,C[C@@H]1CC[C@@]2(OC1)O[C@H]1C[C@H]3[C@@H]4CC=C5C[C@@H](O)C[C@@H](O)[C@]5(C)[C@H]4CC[C@]3(C)[C@H]1[C@@H]2C [Ruscogenin] (compound dose: 10 uM),1.32 ± 0.2
3,C/C=C1/[C@H](O[C@@H]2O[C@H](CO)[C@@H](O)[C@H](O)[C@H]2O)OC=C(C(=O)OC)[C@H]1CC(=O)OCCc1ccc(O)c(O)c1 [Oleuropein] (compound dose: 10 uM),0.733 ± 0.15
4,C=C(C)[C@@H]1CCC2=CC(=O)C[C@@H](C)[C@]2(C)C1 [Nootkatone] (compound dose: 10 uM),0.932 ± 0.073
5,C[C@H](CC[C@@H](O[C@@H]1O[C@H](CO[C@@H]2O[C@H](CO)[C@@H](O)[C@H](O)[C@H]2O)[C@@H](O)[C@H](O)[C@H]1O[C@@H]1O[C@H](CO)[C@@H](O)[C@H](O)[C@H]1O)C(C)(C)O)[C@H]1CC[C@@]2(C)[C@@H]3CC=C4[C@@H](CC[C@H](O[C@@H]5O[C@H](CO[C@@H]6O[C@H](CO)[C@@H](O)[C@H](O)[C@H]6O)[C@@H](O)[C@H](O)[C@H]5O)C4(C)C)[C@]3(C)[C@H](O)C[C@]12C [Mogroside V] (compound dose: 10 uM),0.968 ± 0.19
6,C[C@H]1O[C@@H](O[C@H]2CC[C@@]3(C)[C@@H](CC[C@]4(C)[C@@H]3C=C[C@]35OC[C@@]6(CCC(C)(C)C[C@H]63)[C@H](O)C[C@]54C)[C@]2(C)CO)[C@H](O)[C@@H](O[C@@H]2O[C@H](CO)[C@@H](O)[C@H](O)[C@H]2O)[C@H]1O [Saikosaponin D] (compound dose: 10 uM),0.603 ± 0.2
7,CC1C(=O)OC2C(O)C34C5CC(C(C)(C)C)C36C(OC(=O)C6O)OC4(C(=O)O5)C12O (configuration not stated) [Ginkgolide B] (compound dose: 10 uM),1.18 ± 0.033
8,C[C@H]1[C@H](C)CC[C@]2(C(=O)O)CC[C@]3(C)C(=CC[C@@H]4[C@@]5(C)CCC(=O)C(C)(C)[C@@H]5CC[C@]43C)[C@H]12 [Ursonic acid] (compound dose: 10 uM),0.733 ± 0.12
9,C[C@H]1[C@H](OC(=O)CCC(=O)O)O[C@@H]2O[C@@]3(C)CC[C@H]4[C@H](C)CC[C@@H]1[C@@]24OO3 [Artesunate] (compound dose: 10 uM),0.421 ± 0.04
10,C/C=C(/C)C(=O)O[C@H]1C(C)=C[C@]23C(=O)[C@@H](C=C(COC(C)=O)[C@@H](O)[C@]12O)[C@H]1[C@@H](C[C@H]3C)C1(C)C [20-O-Acetylingenol-3-angelate] (compound dose: 10 uM),0.874 ± 0.053
11,CC1=CCC(O)(C(C)C)CC1 (configuration not stated) [Terpineol] (compound dose: 10 uM),0.885 ± 0.087
12,C=C(CC[C@@H](C(=O)O)[C@H]1[C@H](O)C[C@@]2(C)C3=C(CC[C@]12C)[C@@]1(C)CC[C@H](OC(C)=O)C(C)(C)[C@@H]1CC3)C(C)C [Pachymic acid] (compound dose: 10 uM),0.872 ± 0.093
13,C[C@H](CC[C@@H](O[C@@H]1O[C@H](CO[C@@H]2O[C@H](CO)[C@@H](O)[C@H](O)[C@H]2O)[C@@H](O)[C@H](O)[C@H]1O[C@@H]1O[C@H](CO)[C@@H](O)[C@H](O)[C@H]1O)C(C)(C)O)[C@H]1CC[C@@]2(C)[C@@H]3CC=C4[C@@H](CC[C@H](O[C@@H]5O[C@H](CO)[C@@H](O)[C@H](O)[C@H]5O)C4(C)C)[C@]3(C)[C@H](O)C[C@]12C [Siamenoside I] (compound dose: 10 uM),1.1 ± 0.063
14,COc1cc2ccc(=O)oc2cc1O[C@@H]1O[C@H](CO)[C@@H](O)[C@H](O)[C@H]1O [Scopolin] (compound dose: 10 uM),1.22 ± 0.16
15,COc1cc(C(C)=O)cc(OC)c1O [Acetosyringone] (compound dose: 10 uM),0.885 ± 0.087
16,COC(=O)C1=CO[C@@H](O[C@@H]2O[C@H](CO)[C@@H](O)[C@H](O)[C@H]2O)[C@H]2[C@@H]1C(=O)C[C@@H]2C [Verbenalin] (compound dose: 10 uM),0.834 ± 0.12
17,"C=C(C)C1CC=C(C)[C@@H](O)C1 (single isomer, unassigned; (-)) [(-)-carveol (mixed)] (compound dose: 10 uM)",1.02 ± 0.019
